Data taken from PubChem BioAssay (NCATS).
Inconclusive results are not listed. Where a call stands in place of a potency, no number is given. The source made the active and inactive calls. Calls follow the shape of the dose curve; as a rule, active = well fitted curve in the direction sought with a large enough effect; inconclusive = small, poorly fitted or top-dose-only effect, or another doubt; inactive = no such curve, though single readings can be large; an effect the other way counts as inactive or inconclusive.

Tested on: Zika virus NS2B-NS3 protease (unlinked)
Test: Optimization of GU AMC qHTS for Zika virus inhibitors: Unlinked NS2B-NS3 protease assay (AID 1347151); also: nearly all actives have a fitted effect of over 80% in size; also: potency is read from the fitted curve at half-maximal effect
Conditions: recombinant ZIKV NS2B-NS3 protease, fluorogenic AMC substrate; series mostly up to 52.5 µM
How it was run: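 Unlinked protease (25 nM final); buffer 10 mM Tris-HCl pH 8.0 + 0.01% Tween 20; AMC substrate; 15 min RT, dark; Δfluorescence normalized to no-inhibitor/no-enzyme controls; 4-parameter Hill fit.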

Row | Structure (SMILES) | Potency
1 | NC(CP(=O)(O)O)C(=O)O (configuration not stated) | inactive
2 | C[C@@H]1O[C@H](C[N+](C)(C)C)C[C@H]1O | inactive
3 | O=C(O)[C@@H]1CCN1 | inactive
4 | NC(N)=NOCCC(N)C(=O)O (configuration not stated) | inactive
5 | CN1C2CCC1CC(OC(=O)c1cc(Cl)cc(Cl)c1)C2 (configuration not stated) | inactive
6 | CC(=O)NCCc1c[nH]c2ccccc12 | inactive
7 | CCCN(CCC)[C@@H]1CCc2ccc(O)cc2C1 | inactive
8 | CC[C@@H](C(N)=O)N1CCCC1=O | inactive
9 | C#CCOC(=O)C1=CCCN(C)C1 | inactive
10 | C=CCN1CC[C@]23CCCCC2[C@H]1Cc1ccc(O)cc13 (some centres not stated) | inactive
11 | Cc1nccc2c1[nH]c1ccccc12 | 26.7 µM (active)
12 | CS(=N)(=O)CC[C@H](N)C(=O)O (some centres not stated) | inactive
13 | O=C(O)CC[N+](=O)[O-] | inactive
14 | CC(C)NC(C)Cc1ccc(I)cc1 (configuration not stated) | inactive
15 | Cn1cnc(CCN)c1 | inactive
16 | c1ccc(C2(c3ccccc3)CC2C2=NCCN2)cc1 (configuration not stated) | inactive

Row | Structure (SMILES) | Potency
17 | c1ccc2sc(C3(N4CCCCC4)CCCCC3)cc2c1 | inactive
18 | COc1ccc2c(c[n+](C)c3c4cc5c(cc4ccc23)OCO5)c1OC | 29.9 µM (active)
19 | C[N+]1(C)C2CCC1CC(OC(=O)C(CO)c1ccccc1)C2 (configuration not stated) | inactive
20 | NC(=O)CN1CC(O)CC1=O (configuration not stated) | inactive
21 | CC(=O)[C@H]1CCC2C3CC[C@H]4C[C@H](O)CC[C@]4(C)C3CC[C@@]21C (some centres not stated) | inactive
22 | COc1cc(C(O)CN)ccc1O (configuration not stated) | inactive
23 | CC(C)Oc1cccnc1N(C)C1CCN(Cc2ccccc2)CC1 | 29.9 µM (active)
24 | NCc1cc(=O)[nH]o1 | inactive
25 | CCCN1CCC[C@H](c2cccc(O)c2)C1 | inactive
26 | C[C@@H](N)Cc1cnc[nH]1 | inactive
27 | NC1CCc2cc(O)c(O)cc2C1 (configuration not stated) | inactive
28 | CCCCc1ccc(C(=O)O)nc1 | inactive
29 | C[C@]12N[C@H](Cc3ccccc31)c1ccccc12 | inactive
30 | C[C@]12CCC3C(CC[C@H]4C[C@H](O)CC[C@]34C)C1CC[C@@H]2C(=O)CO (some centres not stated) | inactive
31 | O=C1CCCN1CC#CCN1CCCC1 | inactive

Tested on: Zika virus NS2B-NS3 protease
Test: Primary screen GU AMC qHTS for Zika virus inhibitors (AID 1347154); also: nearly all actives have a fitted effect of over 70% in size
Conditions: Zika NS2B-NS3 unlinked protease, AMC fluorogenic substrate; series mostly up to 54.1 µM
How it was run: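 Fluorogenic AMC-substrate cleavage by noncovalent NS2B-NS3 protease complex (25 nM, pH 8.0 Tris buffer with Tween 20) followed for 15 minutes at room temperature (~20% conversion). Percent inhibition from ex340/em450 signal change, fitted by 4-parameter Hill equation.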

Row | Structure (SMILES) | Potency
32 | NC(CP(=O)(O)O)C(=O)O (configuration not stated) | inactive
33 | CCCN(CCC)[C@@H]1CCc2ccc(O)cc2C1 | inactive
34 | Cc1ccccc1-n1c(Cn2cnc3c(N)ncnc32)nc2cccc(C)c2c1=O | inactive
35 | C[C@]12Cc3cn[nH]c3C[C@@H]1CC[C@@H]1[C@H]2CC[C@@]2(C)[C@H]1CC[C@]2(C)O | inactive
36 | NCc1cc(=O)[nH]o1 | inactive
37 | C[C@@H](N)Cc1cnc[nH]1 | inactive
